# Results from PMC13494018.
# Values without a mark were called inactive. How the calls were made is not given here.
# Target: PDL1, Q9NZQ7
# Sequence (Q9NZQ7 whole entry): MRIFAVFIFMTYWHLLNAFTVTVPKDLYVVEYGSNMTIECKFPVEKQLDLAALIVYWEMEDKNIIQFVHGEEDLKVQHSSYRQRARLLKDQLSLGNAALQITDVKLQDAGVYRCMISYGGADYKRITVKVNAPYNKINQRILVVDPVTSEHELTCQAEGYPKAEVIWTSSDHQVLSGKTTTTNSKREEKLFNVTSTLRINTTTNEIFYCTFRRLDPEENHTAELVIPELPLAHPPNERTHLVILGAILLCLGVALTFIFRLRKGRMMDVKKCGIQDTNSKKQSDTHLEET
row,Binder,binding in a display sort
1,d8r1_design_ppi_713_dldesign_0_cycle0_af2pred (protein) DEFLAEANAAAAATSPANAAALNAAFAAALAQSDVGEGIKTLAAAADALAAASTPADAANIGKATSYFIAYLSS,not found
2,d8r1_design_ppi_669_dldesign_0_cycle1_af2pred (protein) AAAAAAANVRKVGEVSIEYVERVDAVSGANFAAGAFRGLATLLPPEVAKHAAAAAEKVRETGEKETKEALIETIRTTTAEIAALIEA,not found
3,d8r1_design_ppi_243_dldesign_0_cycle1_af2pred (protein) DQNLKGALLIGQANAYAVAAAKAAAAAGAPAAEVQAAIDKVRAMTAEAGKLSPSLASTAERVAAIEGARLAAAA,not found
4,d8r1_design_ppi_254_dldesign_0_cycle0_af2pred (protein) AAAKALAEAALREVGSALSEAISLTSKDPKKGEEKFKEAEALAKAKVAEMEAIDPAVGAALKAAVDALLAQTKLIMEKIKEAKK,not found
5,d8r1_design_ppi_23_dldesign_0_cycle1_af2pred (protein) DAEEKKKLAKKMEEMAKKVAAAGKAVPAVKAEADATAKALKAMAKLALEGSLEDAKSLLKAGEAAAKRVLEKAKAAAAAAA,not found
6,d8r1_design_ppi_56_dldesign_0_cycle0_af2pred (protein) EAEKALKEAAEKIKKAAKEAEKDPEKAVEYFSEALAYAMRTAIKYPEIAAALGAAAAGLAEGAREAKKDVEKGVKIAEKAAKELEKA,not found
7,d8r1_design_ppi_254_dldesign_0_cycle1_af2pred (protein) AAAQAAAAEALRKVREAFSEAIALTVKNPEEGEKKFKEAEKLAEAAVKEQKAVDPAVGAALAKQVEATVKSAKEIMELIKKAKE,not found
8,d8r1_design_ppi_128_dldesign_0_cycle0_af2pred (protein) EELEKLKEEAKKEIKEALEYTEKAKEDPDYLAKALGHLNKARQLAAKLPSAEEVKKEIDKMISAAMAGDVEKAKEYAEKAIKLLEKD,not found
9,d8r1_design_ppi_1481_dldesign_0_cycle0_af2pred (protein) SSEANDAALKEGMALASATLAQARALIAAGGAAAAAAAAALAEAAVARLRELGAKYPQRAASFAALGEALRREVARLAA,not found
10,d8r1_design_ppi_86_dldesign_0_cycle1_af2pred (protein) GARAAALAAAAALNAAAAKADAAAAKAYGRAAVAAARAYFAGADGAELLALVAKVGAEDPAVAADILAIATAALAAAA,not found
11,d8r1_design_ppi_384_dldesign_0_cycle1_af2pred (protein) SAKEAAAKAARNAAAAAKKADEAGFNPKVIASLAKAAGEEALVSPESVEAAEEAAKIAEKYPSKEAQEAAKYAKELAKAAKAKAA,not found
12,d8r1_design_ppi_789_dldesign_0_cycle1_af2pred (protein) ALEERLRAALEAARELRERGVEEGWSPGELANAVLALAKEAGLPLEAQNTLAAAAMVPGERAEILLEKAEEIV,not found
13,d8r1_design_ppi_59_dldesign_0_cycle0_af2pred (protein) MSELAEEAIKALVAAHNAAAALAALGRTAEAAALSRQASEAFGKAFKALQEGDEETAKKYLEELKAIAAKAAEAAAAAAAAAAAA,not found
14,d8r1_design_ppi_1041_dldesign_0_cycle1_af2pred (protein) MEEKEEEEAKKAAKAAVDAATKVAEKAAKASTPEVAKKLTAAAKGLKGATELLAKINPKNAAAFAKAAAERFTKIAEKAVKDAA,not found
15,d8r1_design_ppi_167_dldesign_0_cycle0_af2pred (protein) SSEERYAEAAKLLAETAAKAAALIAKNPAVAEAAKEMQRYAARAAAALVAGDEEKAKEYKKKMEEALAKAEALVA,not found
16,d8r1_design_ppi_793_dldesign_0_cycle1_af2pred (protein) GISPESAKKLAKQMLEDALKAAEEARKLIKEGATPEEVQKAIRGAQAAADAAEALAKVDPAVAPYAKKAKAAVEEARKLAK,not found
17,d8r1_design_ppi_499_dldesign_0_cycle0_af2pred (protein) GMARSLQRAAENTAARAAEYLRDPAKAEIGRNALAAAAALTEKAAAEAGLSPEEAAAAAAATRAATLAAAA,not found
18,d8r1_design_ppi_179_dldesign_0_cycle1_af2pred (protein) MESARNAAEGIAKAAEENPESGARLGKGAVEVLAKRDIEAAVEAARLAAELSKEAGKEEVAEVMKKLAEEAEKKL,not found
19,d8r1_design_ppi_219_dldesign_0_cycle0_af2pred (protein) GERIKRNAEIVAATYAEVAALAAGEKEATARRAAGLLAAGAMSPEGREEYLAEALALAAEVGAEAAALVAEAAAAI,not found
